From the supplement of paper PMC9334596
Values joined by “and” are separate entries in the source; they are usually repeats but may differ in a detail not shown here. Equal entries are not always repeated. In all, about 5,300 compounds were measured (“PER2::LUC luminescence relative to vehicle control”: median about 0.96, highest 2% from about 1.3 on). The list comes from a sample in which the highest values are over-represented; it also holds similar structures and randomly drawn compounds.

Test system: mPer2Luc MEF
Assay: PER2::LUC luminescence relative to vehicle control (fold of vehicle); higher = higher PER2::LUC reporter signal
Details: 10 µM
In short: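 Mouse embryonic fibroblasts carrying the mPer2Luc reporter were seeded at ~3000 cells per well in 384-well plates, 48 h before compounds from commercial libraries were added at 10 μM. Cells were grown in DMEM with 10% FBS at 37 °C and 5% CO2. Luminescence was read with the ONE-Glo luciferase assay system 24 h and 30 h after treatment, followed by an alamarBlue viability assay. The value is PER2::LUC luminescence as fold of vehicle control.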

| SMILES | PER2::LUC luminescence (time after treatment 24 h) | PER2::LUC luminescence (time after treatment 30 h) |
| --- | --- | --- |
| CCc1c(C(=O)NNC(=O)C(O)c2cc(F)cc(F)c2)ccc(O)c1C (configuration not stated) | 0.99 | 0.823 |
| CC[C@H](CC[C@@H](C)[C@H]1CC[C@H]2[C@@H]3CC=C4C[C@@H](OC(C)=O)CC[C@]4(C)[C@H]3CC[C@]12C)C(C)C | 1.04 | 1.02 |
| Clc1cccc(COc2cncc(N3CCNCC3)n2)c1 | 0.246 | 0.301 |
| N=C(N/N=C/c1ccc(Cl)cc1)N/N=C/c1ccc(Cl)cc1 | 0.996 | 0.988 |
| O=c1oc2cc(O)ccc2c2oc3cc(O)ccc3c12 | 1.06 | 1.13 |
| CC1(C)[C@@H](O)CC[C@]2(C)[C@H]3C(=O)C=C4[C@H]5C[C@@](C)(C(=O)O)CC[C@]5(C)CC[C@@]4(C)[C@]3(C)CC[C@@H]12 | 0.97 | 0.899 |
| C[C@H]1COC2(CCN(c3nc(=O)c4cc(C(F)(F)F)cc([N+](=O)[O-])c4s3)CC2)O1 (racemic) | 1.32 | 1.39 |
| CCOc1ccc(C(Nc2ccccn2)c2ccc3ccc(C)nc3c2O)cc1C (configuration not stated) | 1.13 | 1.13 |
| OC[C@H]1O[C@H](O[C@H]2C(O)[C@@H](O)[C@@H](OC[C@H]3O[C@@H]4O[C@H]5[C@H](O)[C@@H](O)[C@@H](O[C@H]6[C@H](O)[C@@H](O)[C@@H](O[C@H]7[C@H](O)[C@@H](O)[C@@H](O[C@H]8[C@H](O)[C@@H](O)[C@@H](O[C@H]9[C@H](O)[C@@H](O)[C@@H](O[C@H]%10[C@H](O)[C@@H](O)[C@@H](O[C@H]3[C@H](O)[C@H]4O)O[C@@H]%10CO)O[C@@H]9CO)O[C@@H]8CO)O[C@@H]7CO)O[C@@H]6CO)O[C@@H]5CO)O[C@@H]2CO)[C@H](O)[C@@H](O)[C@@H]1O (some centres not stated) | 1.08 | 1.06 |
| COc1ccc(-c2cc(=O)c3c(O)cc(O)cc3o2)cc1O | 0.933 | 1.03 |
| COc1ccc(-c2coc3cc(O)ccc3c2=O)cc1 | 1.77 | 1.97 |
| CCCNC[C@]1(O)[C@H](C)O[C@@H](O[C@H]2[C@H](C)[C@@H](O[C@@H]3O[C@H](C)C[C@H](N(C)C)[C@H]3O)[C@](C)(O)C[C@@H](C)CN[C@H](C)[C@@H](O)[C@](C)(O)[C@@H](CC)OC(=O)[C@@H]2C)C[C@@]1(C)OC | 1.05 | 0.881 |
| COc1cc2ccc(=O)oc2cc1O | 1.02 | 1.04 |
| CC(=O)Nc1ccc(O)cc1 | 0.846 | 0.81 |
| O=C(O)CCc1c(C(=O)O)[nH]c2cc(Cl)cc(Cl)c12 | 1.03 | 0.901 |
| O=C(Nc1ccc(C(O)(C(F)(F)F)C(F)(F)F)cc1)c1ccc(C(F)(F)F)cc1 | 0.687 | 0.47 |
| O=C1NC(=O)/C(=C\c2ccc3nccnc3c2)S1 | 1.2 | 1.23 |
| O=c1c(-c2ccc(O)cc2)coc2cc(O[C@@H]3O[C@H](CO)[C@@H](O)[C@H](O)[C@H]3O)ccc12 | 1.25 | 1.39 |
| O=C(/C=C/c1ccc(O)cc1)c1ccc(O)cc1O | 1.24 | 1.41 |
| O=C(O)/C=C/c1ccc(O)c(O)c1 | 0.886 | 0.894 |
| OC[C@H]1O[C@@H](O[C@@H]2[C@@H](CO)OC(O)(CO)[C@H]2O)[C@H](O)[C@@H](O)[C@H]1O (mixture of isomers) | 1.12 | 1.37 |
| C=CC1=C(C)C2=CC3=NC(=C(CC(=O)O)C4=NC(=C(C)C4=C(O)O)C=c4[nH]c(c(C)c4CC)=CC1=N2)C(CCC(=O)O)C3C (configuration not stated) | 0.911 | 0.984 |
| CC1=C(/C=C/C(C)=C/C=C/C(C)=C/C=C/C=C(C)/C=C/C=C(C)/C=C/C(=O)[C@]2(C)C[C@@H](O)CC2(C)C)C(C)(C)C[C@H](O)C1 | 0.964 | 0.922 |
| CC(=O)CC(=O)Nc1ccc(Cl)c(C(F)(F)F)c1 | 1.35 | 1.37 |
| OC[C@H]1O[C@@H](n2cnc3c(N[C@H]4CCC[C@@H]4O)ncnc32)[C@@H](O)C1O (some centres not stated) | 1.25 | 0.88 |
| O=C(Nc1ccccc1)C12C=C1C(=NO)c1ccccc1O2 (configuration not stated) | 1.08 | 0.974 |

| SMILES | PER2::LUC luminescence (time after treatment 24 h) | PER2::LUC luminescence (time after treatment 30 h) |
| --- | --- | --- |
| O=C(Nc1ccc(OC(F)(F)F)cc1)c1sccc1NCc1ccnc2ccccc12 | 1.76 | 1.99 |
| CCCN(CCc1cccs1)C1CCc2c(O)cccc2C1 (racemic) | 0.965 | 0.906 |
| CCCCC(CC)COC(=O)C(C#N)=C(c1ccccc1)c1ccccc1 (configuration not stated) | 1.01 and 1.15 | 1.08 and 1.14 |
| CC(C)CCC[C@@H](C)[C@H]1CC[C@H]2[C@@H]3CC=C4C[C@@H](O)CC[C@]4(C)[C@H]3CC[C@]12C | 0.926 | 0.923 |
| CC(=O)c1ccc2c(c1)C1C=CCC1C(c1cc3c(cc1Br)OCO3)N2 (configuration not stated) | 1.02 | 0.942 |
| O=C(O)[C@@H]1C[C@H](CP(=O)(O)O)CCN1 | 1.03 | 0.992 |
| COc1cc(N(C)CCN(C)C)c(N)cc1Nc1nccc(-c2cn(C)c3ccccc23)n1 | 0.57 | 0.54 |
| CCCCCCCCCCCCCCCCCC(=O)OC(CC(=O)O)C[N+](C)(C)C (racemic) | 0.909 | 0.786 |
| CC(C)NC[C@@H](O)COc1ccc(CC(N)=O)cc1 | 1.01 | 0.958 |
| COc1cccc(/C=N/N(C(=O)C(F)(F)F)c2ccc(C)cc2C)c1 | 0.818 | 0.768 |
| O=C(O)c1c[nH]c(=O)cn1 | 1.08 | 0.999 |
| COC(=O)N[C@H](C(=O)NNC[C@H](O)[C@H](Cc1ccccc1)NC(=O)[C@@H](NC(=O)OC)C(C)(C)C)C(C)(C)C | 0.974 | 0.963 |
| C#CCN(Cc1cc2c(=O)[nH]c(C)nc2cc1Br)c1ccc(C(=O)NCc2cccnc2)cc1 | 0.902 | 0.731 |
| C[C@H]1CC[C@@H](C(C)(C)O)CC2=C1CC[C@@H]2C | 1.46 | 1.05 |
| CN(Cc1ccccc1)c1ccc2cc(C(=O)O)c(=O)oc2c1 | 1.06 | 0.948 |
| O=c1ccc2cccc(O)c2[nH]1 | 1.06 | 0.957 |
| Nc1ccc(S(=O)(=O)NCCc2ccccc2)cc1 | 1.03 | 1 |
| Clc1ccc(C(Cn2ccnc2)OCc2ccc(Sc3ccccc3)cc2)c(Cl)c1 (configuration not stated) | 0.905 | 1.06 |
| Nc1nc(Nc2ccc3c(c2)CCC(N2CCCC2)CC3)nn1-c1cc2c(nn1)-c1ccccc1CCC2 (configuration not stated) | 0.438 | 0.375 |
| NC1CCN(O)C1=O (single isomer, unassigned; (-)) | 1.08 | 1.01 |
| CCCCN(CCCC)CCCOC(=O)c1ccc(N)cc1 | 0.966 | 0.832 |
| Cc1oncc1C(=O)Nc1ccc(C(F)(F)F)cc1 | 1.35 | 1.82 |
| COC(=O)CNC(=O)C(=O)OC | 0.922 | 0.99 |
| CCCCOc1ccc(C(=O)CCN2CCCCC2)cc1 | 0.957 | 1.41 |
| CC(C)(C)c1nc2c3cc[nH]c(=O)c3c3cc(F)ccc3c2[nH]1 | 0.802 | 0.906 |
